From ChEMBL document CHEMBL2218924, “A broad activity screen in support of a chemogenomic map for kinase signalling research and drug discovery” (Biochem J, 2013)

Target: Tyrosine-protein kinase FRK (Homo sapiens) (UniProt P42685)
Details: at 1 µM

Chain of Tyrosine-protein kinase FRK (Homo sapiens) (P42685 whole entry): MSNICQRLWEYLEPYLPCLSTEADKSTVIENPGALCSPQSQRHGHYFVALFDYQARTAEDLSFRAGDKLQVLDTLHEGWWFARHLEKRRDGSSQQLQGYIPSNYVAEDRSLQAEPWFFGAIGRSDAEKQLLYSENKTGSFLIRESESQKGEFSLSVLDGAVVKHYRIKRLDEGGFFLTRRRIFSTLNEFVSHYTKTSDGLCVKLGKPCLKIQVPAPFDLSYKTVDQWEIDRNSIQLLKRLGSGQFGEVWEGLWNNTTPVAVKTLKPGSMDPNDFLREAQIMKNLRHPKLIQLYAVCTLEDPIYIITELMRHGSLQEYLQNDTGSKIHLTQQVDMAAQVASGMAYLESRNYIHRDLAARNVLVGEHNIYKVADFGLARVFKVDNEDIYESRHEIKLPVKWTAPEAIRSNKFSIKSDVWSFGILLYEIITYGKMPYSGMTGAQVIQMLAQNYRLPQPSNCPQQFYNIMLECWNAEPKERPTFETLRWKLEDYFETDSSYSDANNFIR

In order of rising residual activity:
1. Nc1ncnc2c1c(-c1ccc(Oc3ccccc3)cc1)cn2C1CCCC1  2%
2. COc1cc2nccc(Oc3ccc(NC(=S)NC(=O)c4ccccc4C)cc3)c2cc1OC  6%
3. COc1cc2ncnc(Nc3cccc(Cl)c3)c2cc1OC  53%
4. O=C1Nc2ccc(Cl)cc2/C1=C/c1cc(Cl)c(O)c(Cl)c1  56%
5. CCCCc1c(-c2ccc(O)cc2)[nH]c2nccnc12  59%
6. NC(=O)Nc1sc(-c2ccc(F)cc2)cc1C(N)=O  63%
7. CC(C)[C@H](CO)Nc1nc(Nc2cc(N)cc(Cl)c2)c2ncn(C(C)C)c2n1  72%
8. CC(C)c1nn(-c2c(Cl)cccc2Cl)c2nc(Cc3ccc(OCCO)cc3)[nH]c(=O)c12  72%
9. O=C1NC(=O)C(c2c[nH]c3ccccc23)=C1c1c[nH]c2ccccc12  80%
10. O=C1NC(=O)c2c1c1c3ccccc3[nH]c1n1cncc21  87%
11. N#Cc1c(NC(=O)c2cccc3ccccc23)sc2c1CCCC2  88%
12. O=C1C(Cl)=C(N2C(=O)CCC2=O)C(=O)c2ccccc21  88%
13. Cn1sc(=O)n(Cc2ccccc2)c1=O  88%
14. O=C(c1ccccc1)c1ccc(N2CCOCC2)cc1O  89%
15. CSc1nc(-c2ccc(F)cc2)c(-c2ccnc(NC(C)c3ccccc3)c2)[nH]1 (centres undefined)  90%
16. CCCC(=O)Oc1ccc2[nH]c(C(=O)c3cc4ccccc4[nH]3)cc2c1  92%
17. COc1ccc2c(c1)c(C1=C(c3c[nH]c4ccccc34)C(=O)NC1=O)cn2CCCN(C)C  97%
18. Nc1n[nH]c2nc3ccccc3nc12  98%
19. O=C(O)/C=C/c1cc(Br)c(Br)c(Br)c1Br  102%
